Experiment [1] deals with Glucocorticoid receptor (Homo sapiens) (UniProt P04150). In words: GR-GFP Redistribution (AID 450;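 active = compounds whose dose series gives a full or clear partial fitted curve of increased nuclear translocation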; note: potency is the fitted concentration of half-maximal effect). The settings on record: U2OS GR-GFP nuclear translocation, laser cytometry, 2 h.
Experiment [2] shares this target. The experiment in a line: GR-EFC Redistribution (AID 451; calls by dose curve; note: potency is the fitted concentration of half-maximal effect). The settings on record: CHO-K1 GR-EFC translocation, beta-gal luminescence, 2 h. In outline: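 Translocation of GR-ED fusion to nuclear EA restores b-gal, read by luminescence after 1 h room-temperature detection. Engineered CHO-K1 biosensor cells, 1,000/well, exposed 2 h at 37 C to titrations up to 46 uM final.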

In experiment [3] the target is Mitogen-activated protein kinase 10 (Mus musculus) (UniProt Q61831). In words: JNK3 AlphaScreen Assay (AID 530; active = well fitted curve in either direction with a large enough effect, not every such curve was filed as active;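 note: kinase came from lysate of stimulated human HepG2 cells; signal reports phosphorylation of biotinylated GST-cJun 1-79 at Ser73 with 10 µM ATP; % is set by controls: 0 for no effect and ±100 for the full control effect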). In outline:
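Compound titrations were preincubated 15 minutes at room temperature with substrate, antibody and pre-activated JNK3-containing HepG2 lysate. Reactions were started with 10 uM ATP and stopped with EDTA-containing bead buffer for AlphaScreen detection.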
In general terms: Bead proximity is the source of the signal in Alpha formats.

Experiment [4] has as its target 3',5'-cyclic-AMP phosphodiesterase 4B (Homo sapiens) (UniProt Q07343). In words: qHTS Assay for Inhibitors of PDE-IV (AID 607; active = well fitted activation curve with a large enough effect in the main read-out, with a control signal flat, not every such curve was filed as active; note: % of control where 0% means no effect). In outline: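 HEK293 ACTOne cells with CNG channel (1000/well), endogenous PDE4; membrane potential dye, compounds up to 22.9 uM final. Fluorescence Ex 535/Em 590; RO 20-1724 (100 uM final) as reference.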
On the technique in general: In qHTS, concentration-response curves come from the screen itself.

In experiment [5] the target is Ubiquitin carboxyl-terminal hydrolase 1 (Homo sapiens) (UniProt O94782). The experiment in a line: Inhibitors of USP1/UAF1: Pilot qHTS (AID 504865). Note: nearly all actives have a fitted effect of over 35% in size. Note: potency is the fitted concentration of half-maximal effect. In outline: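 Deubiquitinase activity followed as kinetic rhodamine fluorescence release from 150 nM Ub-Rho. 1 nM USP1/UAF1 with compound, after 15 min room-temperature preincubation, in HEPES pH 7.8 buffer containing TCEP, EDTA, BSA and Tween-20.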

The target of experiment [6] is DNA dC->dU-editing enzyme APOBEC-3G (Homo sapiens) (UniProt Q9HC16). In words: qHTS for inhibitors of Vif-A3G interactions: Validation (AID 588379). Note: 0% is about no effect. In outline: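 HeLa cells stably expressing Vif and A3G-eYFP, 700 cells/well, incubated overnight at 37 deg C, then exposed to compound overnight at 37 deg C. Inhibition of Vif-mediated degradation read as increased yellow fluorescence (Ex 488/Em 500-530) by laser-scanning cytometry.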

In experiment [7] the target is Furin (Homo sapiens) (UniProt P09958). The experiment in a line: Furin counterscreen qHTS for Zika virus inhibitors (AID 1347149).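 For activity change, negative = inhibition: purified recombinant full-length human furin enzyme at 5 nM; fluorescence gain from furin cutting a BOC-RVRR-AMC peptide substrate over 15 min; top concentration of the series differs between compounds; plate controls were no-inhibitor control for no effect and no-enzyme control for full effect.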 Note: nearly all actives have a fitted effect of over 70% in size. Note: potency is the fitted concentration of half-maximal effect. In outline: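 Fluorogenic cleavage of BOC-RVRR-AMC (2 microM final, Km ~15 µM) was monitored (ex 340, em 450 nm) at 37C after 15 min RT preincubation of 5 nM furin with compounds in HEPES pH 7.0 buffer with CaCl2 and Triton X-100. Percent inhibition was fitted to a 4-parameter Hill curve.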
Background: Counterscreens check selectivity or assay interference.

Experiment [8] has as its system Zika virus NS2B-NS3 protease (linked construct). In words: Confirmatory screen NINDS AMC qHTS for Zika virus inhibitors (AID 1347152).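 For activity change, negative = inhibition: top concentration of the series differs between compounds; 0% = no-inhibitor control and -100% = no-enzyme control.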 Note: nearly all actives have a fitted effect of over 70% in size. Note: potency is the fitted concentration of half-maximal effect. In outline:
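IC50s from 4-parameter Hill fits of percent inhibition, based on AMC fluorescence gain (340/450 nm) over 15 min with 10 microM Bz-Nle-KRR-AMC. Enzyme: 1 nM linked NS2B-NS3 in Tris-HCl pH 8.0; 15-min compound preincubation.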

The subject of experiment [9] is Zika virus NS2B-NS3 protease (unlinked complex). The experiment in a line: Confirmatory screen GU AMC qHTS for Zika virus inhibitors (AID 1347153).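 For potency: enzyme at 25 nM with substrate at 10 µM below its Km of 18.3 µM; potency is the fitted concentration of half-maximal effect.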 Note: nearly all actives have a fitted effect of over 70% in size. In outline: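 Unlinked NS2B-NS3 complex (25 nM) in 10 mM Tris-HCl pH 8.0, 0.01% Tween 20 preincubated 15 min with compound, then 10 microM Bz-Nle-KRR-AMC (Km 18.3 µM). Fluorescence change over 15 min, normalized, Hill-fitted.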

The test system of experiment [10] is Zika virus NS2B-NS3 protease. In words: Primary screen GU AMC qHTS for Zika virus inhibitors (AID 1347154).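 For activity change, negative = inhibition: 0% = no-inhibitor control and -100% = no-enzyme control.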 Note: nearly all actives have a fitted effect of over 70% in size. Note: potency is the fitted concentration of half-maximal effect. In outline: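 Fluorogenic AMC-substrate cleavage by noncovalent NS2B-NS3 protease complex (25 nM, pH 8.0 Tris buffer with Tween 20) followed for 15 minutes at room temperature (~20% conversion). Percent inhibition from ex340/em450 signal change, fitted by 4-parameter Hill equation.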

A short description of experiment [11]: Confirmatory screen NINDS Rhodamine qHTS for Zika virus inhibitors (AID 1347161).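 For activity change, negative = inhibition: purified Zika NS2B-NS3 protease with linked NS2B cofactor domain and Rhodamine110 peptide substrate; plate controls were no-inhibitor control for no effect and no-enzyme control for full effect.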 Note: nearly all actives have a fitted effect of over 60% in size. Note: potency is the fitted concentration of half-maximal effect. In outline:
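Enzyme (25 nM, linked NS2B-NS3) was preincubated 15 min with compound in 10 mM Tris-HCl pH 8.0, 0.01% Tween 20. Rhodamine110 substrate (1.5 microM) was then added and fluorescence read at start and after 15 min.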

Experiment [12] can be described thus: Vero cells viability qHTS for Zika virus inhibitors (AID 1347167). Note: % is set by controls: 0 for no effect and ±100 for the full control effect. In outline:
(§1)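 Compounds were tested in concentration series on cells grown in DMEM containing 4% FBS. After 24 to 48 hours, cellular ATP was measured by luminescence with CellTiter Glo.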

Experiment [13] in a line: HepG2 cells viability qHTS for Zika virus inhibitors (AID 1347168). Note: % is set by controls: 0 for no effect and ±100 for the full control effect. In outline: as §1
A short description of experiment [14]: Primary qHTS for small molecule stabilizers of the endoplasmic reticulum resident proteome: Secreted ER Calcium Modulated Protein (SERCaMP) assay (AID 1508630). Note: % is set by controls: 0 for no effect and ±100 for the full control effect. In outline:
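GLuc-SERCaMP-expressing SH-SY5Y cells, pretreated 16 h with compound, are challenged with thapsigargin to empty ER calcium stores; after 4 h, coelenterazine is added directly to the medium and luminescence is imaged.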

Experiment [15] has as its target Rap guanine nucleotide exchange factor 3 (Homo sapiens) (UniProt O95398). In words: Confirmatory qHTS for antagonist of cAMP-regulated guanine nucleotide exchange factor 3 (EPAC1) (AID 1645880). Note: potency is the fitted concentration of half-maximal effect; nearly all actives have a fitted effect of over 55% in size. In outline:
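Nucleotide exchange uses 100 nM EPAC1, 250 nM RAP1B-BODIPY-GDP and 50 uM GDP, with compounds in a concentration-titration series. After 5 min at room temperature, fluorescence (480 nm ex/540 nm em) is read every 5 min for 30 min. Data are normalized to control ATA and DMSO.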

For experiment [16] the target is unchanged. In words: Confirmatory qHTS for agonist of cAMP-regulated guanine nucleotide exchange factor 3 (EPAC1) (AID 1645881).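 Note: EPAC1 catalysed release of BODIPY-GDP from Rap1B seen as fluorescence loss; 100% = effect of cAMP agonist control; nearly all actives have a fitted effect of over 75% in size.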
For experiment [17], the target named is Rap guanine nucleotide exchange factor 4 (Homo sapiens) (UniProt Q8WZA2). The experiment in a line: Confirmatory qHTS for agonist of cAMP-regulated guanine nucleotide exchange factor 4 (EPAC2) (AID 1645884).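 Note: nucleotide exchange releases bodipy-GDP from Rap1 and this lowers its fluorescence; % is set by controls: 0 for no effect and ±100 for the full control effect; nearly all actives have a fitted effect of over 65% in size.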
The target is the same in experiment [18]. In words: Confirmatory qHTS for antagonist of cAMP-regulated guanine nucleotide exchange factor 4 (EPAC2) (AID 1645885). Note: potency is the fitted concentration of half-maximal effect; nearly all actives have a fitted effect of over 25% in size.
Experiment [19] deals with Zika virus NS2B-NS3 protease (unlinked). The experiment in a line: Optimization of GU AMC qHTS for Zika virus inhibitors: Unlinked NS2B-NS3 protease assay (AID 1347151).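 Note: 0% = no-inhibitor control and -100% = no-enzyme control; nearly all actives have a fitted effect of over 80% in size.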 In outline: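 Fluorescence gain (340/450 nm) over 15 min at room temperature, ~20% conversion, gave percent inhibition fitted to a 4-parameter Hill equation; enzyme was unlinked NS2B-NS3 (25 nM final), pH 8.0 Tris buffer.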

The nature of experiment [20]: Tertiary RLuc qRT-PCR qHTS assay for Zika virus inhibitors (AID 1347169). Note: potency is the fitted concentration of half-maximal effect; nearly all actives have a fitted effect of over 55% in size. In outline:
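Orthogonal cell-based readout: luminescence measured 1-1.5 hrs after adding live-cell Renilla substrate to Vero cells that had been infected with ZIKV-RLuc (MOI 1-2) post-compound, incubated 48-72 hrs at 37 degrees C.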

The target of experiment [21] is Cytochrome P450 3A4 (Homo sapiens) (UniProt P08684). In words: qHTS Assay for Inhibitors and Substrates of Cytochrome P450 3A4 (AID 884). Note: % is set by controls: 0 for no effect and ±100 for the full control effect; nearly all actives have a fitted effect of over 50% in size. In outline: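 20 nM human CYP3A4 with 25 uM Luciferin-PPXE (at KM) in 200 mM KPO4, preincubated 10 min with compound; NADPH regeneration started a 60 min RT reaction. Luciferin detected by luminescence, normalized to 57 uM ketoconazole as full inhibition.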

The nature of experiment [22]: Confirmation and Secondary Assay for Modulators of Hemoglobin Beta Chain Splicing at IVS2 654 locus (AID 910).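 Note: HeLa cells stably carrying EGFP split by mutant beta-globin IVS2-654 intron; per-well total GFP intensity by laser scanning cytometry after 2-day treatment; % of control where 0% means no effect.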 In outline: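 Readout: per-well total peak green fluorescence (488 nm ex, 500–520 nm em) from objects 5–250 µm, reflecting correct splicing of an EGFP-654 reporter. Compounds were applied for 2 days at 37 °C to overnight-plated HeLa EGFP-654 cells; controls were DMSO and 500 nM IVS2-654 PNA.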

Experiment [23] is described as follows: Confirmation and Secondary Assay for Modulators of Hemoglobin Beta Chain Splicing at IVS2 705 locus (AID 930).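 Note: HeLa cells stably expressing the EGFP-705 splicing reporter; GFP fluorescence per well restored by corrected splicing of the IVS2-705 intron in EGFP; % of control where 0% means no effect.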 In outline: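 Splice-correction reporter: EGFP cDNA split by beta-globin intron 2 bearing the 705 mutation, stably in HeLa. Compound incubation 2 days, 37C; fluorescent objects 5-250 µm summed per well.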
Experiment [24] is described as follows: qHTS Assay for Lipid Storage Modulators (AID 1519; calls by dose curve). The following applies: Drosophila S3 cells, BODIPY lipid droplet/cell ratio, laser cytometry, cells loaded with oleic acid. In outline: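 Cells seeded at 5,000 per well were treated with compounds over a concentration series and loaded with oleic acid (400 uM, as added). Lipid droplet fluorescence (488 nm excitation, 500-530 nm channel) was read by laser-scanning cytometry and normalized to 20 uM Triacsin C.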

For experiment [25], the target named is Lysosomal acid glucosylceramidase (Homo sapiens) (UniProt P04062). The experiment in a line: Glucocerebrosidase-p2 (AID 348; in the data active = potency below about 10 µM; note: potency is the fitted concentration of half-maximal effect). The settings on record: purified GBA, blue fluorogenic substrate, 40 min. In outline:
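Compounds titrated from 0.6 nM upwards against 0.2 nM enzyme in pH 5.9 citric acid/KH2PO4, taurocholate, tween-20; blue fluorogenic substrate 80 uM, 40 min room temperature, stopped and read Ex 365/Em 440 for AC50.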

Experiment [26] is described as follows: AP1 Signaling Pathway (AID 357; active = well fitted curve in either direction with a large enough effect, not every such curve was filed as active). The settings on record: ME-180 (cervical carcinoma) AP-1-bla reporter, EGF-induced, beta-lactamase ratio, 5 h; at 7.69 µM (top of the series). In outline:
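AP-1-bla ME-180 cells, Opti-MEM + 0.5% dialyzed FBS, plated overnight 37 °C. Cpd titration + EC50 EGF, 5 h 37 °C. CCF4 2.5 h RT; ex 405, em 460/530 ratio → %activity, AC50.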

The structures appear in SMILES notation. Records with an inconclusive call do not appear. Calls of active or inactive are those of the source. Unless noted, calls come from the whole dose curve; as a rule, active = well fitted curve in the direction sought with a large enough effect; inconclusive = small, poorly fitted or top-dose-only effect, or another doubt; inactive = no such curve, though single readings can be large; an effect the other way counts as inactive or inconclusive. Where only a bound is given, the exact number is not on record here.

Results on eight compounds are retold here after PubChem BioAssay (NCATS).

Chain of Furin (Homo sapiens) (P09958 whole entry, looked up): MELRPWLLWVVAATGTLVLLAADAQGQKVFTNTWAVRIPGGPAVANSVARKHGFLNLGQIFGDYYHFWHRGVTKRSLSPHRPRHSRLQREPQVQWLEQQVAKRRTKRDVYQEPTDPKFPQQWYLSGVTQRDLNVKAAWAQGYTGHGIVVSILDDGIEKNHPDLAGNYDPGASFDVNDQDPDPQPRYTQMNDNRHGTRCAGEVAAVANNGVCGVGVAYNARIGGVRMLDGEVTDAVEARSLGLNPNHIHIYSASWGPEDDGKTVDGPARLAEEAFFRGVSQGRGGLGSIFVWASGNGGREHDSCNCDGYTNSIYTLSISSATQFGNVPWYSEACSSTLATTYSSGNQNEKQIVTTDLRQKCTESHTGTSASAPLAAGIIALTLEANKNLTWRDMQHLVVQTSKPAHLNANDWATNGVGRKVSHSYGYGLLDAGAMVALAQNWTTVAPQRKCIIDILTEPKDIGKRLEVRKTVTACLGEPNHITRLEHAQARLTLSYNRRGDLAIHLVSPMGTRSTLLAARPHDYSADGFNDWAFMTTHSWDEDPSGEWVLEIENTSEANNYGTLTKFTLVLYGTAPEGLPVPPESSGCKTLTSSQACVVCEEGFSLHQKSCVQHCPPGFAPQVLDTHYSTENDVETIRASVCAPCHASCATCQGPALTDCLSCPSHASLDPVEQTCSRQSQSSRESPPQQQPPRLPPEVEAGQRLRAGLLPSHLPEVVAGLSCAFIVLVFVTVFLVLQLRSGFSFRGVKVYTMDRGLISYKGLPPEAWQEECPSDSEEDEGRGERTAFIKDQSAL
Chain of Glucocorticoid receptor (Homo sapiens) (P04150 whole entry, looked up, the tested form may be a part): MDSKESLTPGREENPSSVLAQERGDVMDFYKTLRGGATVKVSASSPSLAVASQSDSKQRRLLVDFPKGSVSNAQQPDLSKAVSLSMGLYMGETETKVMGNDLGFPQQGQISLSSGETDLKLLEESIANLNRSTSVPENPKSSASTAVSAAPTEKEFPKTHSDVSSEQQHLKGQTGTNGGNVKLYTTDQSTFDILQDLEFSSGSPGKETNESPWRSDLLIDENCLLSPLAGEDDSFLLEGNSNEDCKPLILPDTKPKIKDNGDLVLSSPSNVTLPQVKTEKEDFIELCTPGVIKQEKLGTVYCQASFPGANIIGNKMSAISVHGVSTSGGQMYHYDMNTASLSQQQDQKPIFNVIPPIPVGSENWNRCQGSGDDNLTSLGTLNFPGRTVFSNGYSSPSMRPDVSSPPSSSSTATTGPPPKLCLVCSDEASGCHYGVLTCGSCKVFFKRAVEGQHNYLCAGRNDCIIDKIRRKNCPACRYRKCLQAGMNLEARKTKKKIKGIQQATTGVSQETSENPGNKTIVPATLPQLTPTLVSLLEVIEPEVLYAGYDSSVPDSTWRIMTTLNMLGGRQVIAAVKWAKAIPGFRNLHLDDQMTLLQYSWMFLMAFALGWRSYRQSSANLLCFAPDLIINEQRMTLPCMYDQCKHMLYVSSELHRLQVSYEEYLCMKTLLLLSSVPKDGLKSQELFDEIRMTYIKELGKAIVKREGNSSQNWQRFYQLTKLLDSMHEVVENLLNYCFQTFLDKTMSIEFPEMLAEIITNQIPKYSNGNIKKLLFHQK
Chain of Rap guanine nucleotide exchange factor 4 (Homo sapiens) (Q8WZA2 whole entry, looked up): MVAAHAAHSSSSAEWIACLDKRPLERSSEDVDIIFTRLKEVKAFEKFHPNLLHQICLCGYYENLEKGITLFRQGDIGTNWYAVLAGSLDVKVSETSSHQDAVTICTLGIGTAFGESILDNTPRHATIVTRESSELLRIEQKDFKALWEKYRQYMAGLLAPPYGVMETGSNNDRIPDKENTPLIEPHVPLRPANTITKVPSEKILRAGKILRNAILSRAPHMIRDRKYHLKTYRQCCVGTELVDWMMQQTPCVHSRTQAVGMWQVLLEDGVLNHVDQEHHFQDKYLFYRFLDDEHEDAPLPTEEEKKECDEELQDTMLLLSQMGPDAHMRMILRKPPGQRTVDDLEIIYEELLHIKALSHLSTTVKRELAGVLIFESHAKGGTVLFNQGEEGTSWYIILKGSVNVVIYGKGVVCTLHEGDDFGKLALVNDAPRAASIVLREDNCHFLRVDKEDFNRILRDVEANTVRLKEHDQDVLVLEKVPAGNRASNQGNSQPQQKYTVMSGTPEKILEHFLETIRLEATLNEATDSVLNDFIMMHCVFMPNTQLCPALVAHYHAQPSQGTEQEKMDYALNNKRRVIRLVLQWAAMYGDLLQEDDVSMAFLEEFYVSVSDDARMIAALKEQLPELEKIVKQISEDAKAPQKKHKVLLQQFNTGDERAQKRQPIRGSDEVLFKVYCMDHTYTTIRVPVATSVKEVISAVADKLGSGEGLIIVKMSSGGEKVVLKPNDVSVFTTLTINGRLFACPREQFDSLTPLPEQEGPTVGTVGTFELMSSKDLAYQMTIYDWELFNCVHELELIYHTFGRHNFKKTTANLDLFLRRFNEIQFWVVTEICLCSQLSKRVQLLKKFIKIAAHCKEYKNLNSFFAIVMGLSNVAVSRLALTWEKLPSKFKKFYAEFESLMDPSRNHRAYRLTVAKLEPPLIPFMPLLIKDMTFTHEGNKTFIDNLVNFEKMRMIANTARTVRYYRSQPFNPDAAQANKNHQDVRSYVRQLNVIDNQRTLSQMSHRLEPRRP
Chain of Ubiquitin carboxyl-terminal hydrolase 1 (Homo sapiens) (O94782 whole entry, looked up): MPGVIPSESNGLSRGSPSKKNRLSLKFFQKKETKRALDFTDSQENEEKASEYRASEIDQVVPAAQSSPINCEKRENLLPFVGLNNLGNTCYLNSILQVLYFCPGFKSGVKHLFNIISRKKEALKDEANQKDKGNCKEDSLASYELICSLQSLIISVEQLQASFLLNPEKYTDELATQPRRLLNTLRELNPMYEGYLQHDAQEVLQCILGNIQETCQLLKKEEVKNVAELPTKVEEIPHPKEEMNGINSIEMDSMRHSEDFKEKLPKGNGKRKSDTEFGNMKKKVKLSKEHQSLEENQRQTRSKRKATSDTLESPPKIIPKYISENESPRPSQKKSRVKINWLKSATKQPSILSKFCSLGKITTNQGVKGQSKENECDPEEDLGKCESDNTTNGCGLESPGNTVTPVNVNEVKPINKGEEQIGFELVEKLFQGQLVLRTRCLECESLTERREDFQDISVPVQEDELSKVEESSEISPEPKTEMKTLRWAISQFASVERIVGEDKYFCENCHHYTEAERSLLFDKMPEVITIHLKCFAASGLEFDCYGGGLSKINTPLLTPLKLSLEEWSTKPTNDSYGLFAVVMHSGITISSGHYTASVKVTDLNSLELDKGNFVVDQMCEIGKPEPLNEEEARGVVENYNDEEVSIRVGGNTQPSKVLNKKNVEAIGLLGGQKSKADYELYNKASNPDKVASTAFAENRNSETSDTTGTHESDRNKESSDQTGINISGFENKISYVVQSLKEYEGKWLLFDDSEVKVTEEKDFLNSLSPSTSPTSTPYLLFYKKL
Chain of 3',5'-cyclic-AMP phosphodiesterase 4B (Homo sapiens) (Q07343 whole entry, looked up): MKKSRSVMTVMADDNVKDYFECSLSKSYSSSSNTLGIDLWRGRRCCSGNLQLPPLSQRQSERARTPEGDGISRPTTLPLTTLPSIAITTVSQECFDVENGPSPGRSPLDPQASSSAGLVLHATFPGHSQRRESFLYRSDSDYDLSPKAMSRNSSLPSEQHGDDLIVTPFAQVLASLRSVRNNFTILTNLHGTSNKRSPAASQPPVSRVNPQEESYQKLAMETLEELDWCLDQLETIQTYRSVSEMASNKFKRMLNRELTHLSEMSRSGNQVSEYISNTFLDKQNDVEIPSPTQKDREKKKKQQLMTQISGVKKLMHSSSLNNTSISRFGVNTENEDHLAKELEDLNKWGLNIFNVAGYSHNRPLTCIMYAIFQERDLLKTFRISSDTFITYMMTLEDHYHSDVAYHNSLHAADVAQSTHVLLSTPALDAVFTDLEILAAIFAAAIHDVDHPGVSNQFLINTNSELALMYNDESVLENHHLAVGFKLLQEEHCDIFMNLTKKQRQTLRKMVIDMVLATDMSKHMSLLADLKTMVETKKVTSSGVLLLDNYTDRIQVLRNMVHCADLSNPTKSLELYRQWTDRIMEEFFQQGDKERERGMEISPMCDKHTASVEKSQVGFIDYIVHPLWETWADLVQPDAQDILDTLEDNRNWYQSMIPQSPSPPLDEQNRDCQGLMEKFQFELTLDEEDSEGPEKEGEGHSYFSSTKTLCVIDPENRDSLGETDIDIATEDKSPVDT
Chain of Rap guanine nucleotide exchange factor 3 (Homo sapiens) (O95398 whole entry, looked up): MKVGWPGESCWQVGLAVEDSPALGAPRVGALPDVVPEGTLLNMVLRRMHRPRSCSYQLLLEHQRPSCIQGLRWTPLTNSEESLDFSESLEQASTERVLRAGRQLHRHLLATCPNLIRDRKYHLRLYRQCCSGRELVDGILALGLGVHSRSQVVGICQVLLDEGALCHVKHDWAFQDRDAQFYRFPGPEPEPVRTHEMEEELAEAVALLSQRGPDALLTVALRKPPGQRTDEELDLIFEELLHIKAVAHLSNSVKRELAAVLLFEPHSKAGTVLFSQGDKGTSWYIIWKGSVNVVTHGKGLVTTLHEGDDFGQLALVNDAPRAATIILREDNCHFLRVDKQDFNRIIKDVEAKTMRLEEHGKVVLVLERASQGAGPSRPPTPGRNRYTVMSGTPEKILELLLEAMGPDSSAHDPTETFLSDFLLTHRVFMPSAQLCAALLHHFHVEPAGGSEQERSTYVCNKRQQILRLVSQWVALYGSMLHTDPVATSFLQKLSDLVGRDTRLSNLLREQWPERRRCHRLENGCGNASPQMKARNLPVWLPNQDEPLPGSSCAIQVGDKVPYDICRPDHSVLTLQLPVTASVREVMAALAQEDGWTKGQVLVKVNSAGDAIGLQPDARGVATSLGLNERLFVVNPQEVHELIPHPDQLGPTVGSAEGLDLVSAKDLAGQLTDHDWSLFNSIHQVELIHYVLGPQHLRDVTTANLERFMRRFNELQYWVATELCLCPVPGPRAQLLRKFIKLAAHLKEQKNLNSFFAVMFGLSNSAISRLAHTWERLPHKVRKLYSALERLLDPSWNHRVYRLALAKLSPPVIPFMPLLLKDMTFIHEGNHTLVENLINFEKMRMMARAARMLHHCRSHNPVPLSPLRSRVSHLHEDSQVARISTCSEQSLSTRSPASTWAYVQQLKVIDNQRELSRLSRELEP

On to `CC1(COc2ccc(C[C@H]3SC(=O)NC3=O)cc2)CCCCC1`, for which the Potency in experiment [1] was > 46 µM (inactive); in experiment [2], > 46 µM (inactive); in experiment [5], 79.4 µM (active); in experiment [8], 19.2 µM (active); in [9], 21.5 µM (active); in experiment [10] it was 11.9 µM (active). Also, the Potency in experiment [11] was 4.4 µM (active); in [15], 55.9 µM (active); in experiment [18], 49.4 µM (active). Moreover, the Potency result in [3], in experiment [4], in experiment [6], in experiment [7], in [12] and in experiment [13] was “inactive” each time. The Potency result in experiment [14] was “inactive”. Besides, the compound was classed as inactive in experiment [16] and in experiment [17].

Turning to `O=C(O)COc1ccc(-c2nccc3c2C(=O)N(Cc2cccc(C(F)(F)F)c2)CC(COc2cccnc2)O3)cc1` (stereo not drawn), the Potency entry in [7], in experiment [8] and in [9] was “inactive” in each case.

In the case of `CCOc1ccc(C2C(=O)N(C3CCCCCC3)CC(=O)N2CCc2ccc(Cl)cc2)cc1OC` (stereo not drawn), the Potency result in experiment [7], in experiment [19], in experiment [12] and in experiment [13] was “inactive” each time. Besides, the Potency in experiment [20] is 18.6 µM (active).

Consider `C[C@H]1O[C@@H](O[C@H]2[C@@H](O)C[C@H](O[C@H]3[C@@H](O)C[C@H](O[C@H]4CC[C@]5(C)C6C[C@@H](O)[C@]7(C)[C@@H](C8=CC(=O)OC8)CC[C@]7(O)C6CC[C@@H]5C4)O[C@@H]3C)O[C@@H]2C)C[C@H](O)[C@@H]1O` (stereo partly drawn), for which the Potency entry in experiment [7], in experiment [19], in [10], in experiment [12] and in experiment [14] was “inactive” in each case. Further, the Potency in [20] is 0.294 µM (active).

`O=C1C2=C(Nc3ccccc3SC2c2ccc(Cl)c(Cl)c2)c2ccccc21` (stereo not drawn): in experiment [7], the Potency result is “inactive”.

For the compound `O=S(=O)(N[C@H]1CO[C@H]2[C@@H]1OC[C@@H]2Nc1nccc(-c2ccc3c(c2)OCO3)n1)c1ccc2ccccc2c1`, in experiment [7], the Potency is 55.5 µM (active).

Regarding `CC1O[C@@H](O[C@@H]2C(O)C[C@H](O[C@@H]3C(O)C[C@@H](OC4CC[C@@]5(C)C6CC(O)[C@@]7(C)C(C8=CC(=O)OC8)CC[C@@]7(O)C6CC[C@@H]5C4)OC3C)OC2C)CC(O)[C@H]1O` (stereo partly drawn), the Potency entry in experiment [21], in experiment [5], in experiment [7], in experiment [19] and in experiment [12] was “inactive” each time. In addition, the compound was called inactive in experiment [22] and in [23]. Also, the activity change, negative = inhibition in [24] (at 57.5 µM (top of the series)) is 7.91% (inactive). Besides, the results for the max response in [24] (measured here: cell count channel max response) and in experiment [24] (measured here: lipid channel max response) were 11.2% and 22.9%, respectively. In experiment [20], the Potency is 1.17 µM (active).

With `Cc1c2ccccc2c(CSC(=N)N)c2ccccc12`, the Potency in experiment [25] was 1.39 µM (active); in [1], > 46 µM (inactive); in [2], > 9.22 µM (inactive); in experiment [10], 21.2 µM (active). Moreover, the activity change, negative = inhibition in [26] is -16.8% (inactive); in [3] it was 27.8% [at 11.4 µM] (inactive). In addition, the Potency entry in experiment [4], in experiment [7], in [8], in experiment [9], in experiment [11] and in [12] was “inactive” in each case. Besides, the Potency result in [14] was “inactive”.
